Bioassay records (PubChem BioAssay)
Compounds with a hit are over-represented: about 22% of the library has one in this group of screens.
Measles CPE: protection of cells from measles virus; Measles virus-infected cells, CPE protection, absorbance; protection (pct of control), % at 4 µM; actives 1.5% (n = 140,000); AID 841; in the data active means protection mostly above about 24%, no sharp cut-off; inactive means mostly below about 26%
CYP2C19 inhib: blocks human cytochrome P450 2C19. actives 21% (n = 96,000). P33261. AID 778. CYP2C19 Supersomes, luciferin-H EGE luminescence, 30 min. inhibition, % at 5 µM;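 active means CYP2C19 inhibition above a set limit at 5 µM in the primary screen, cut at about 50% in these data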;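 further: plate controls were negative control wells for no effect and 2.5 mM tranylcypromine positive control for full effect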
CYP2C9 activ: increases human cytochrome P450 2C9 activity. P11712. recombinant CYP2C9, luciferin-H conversion, luminescence; hits give high values; factor 1 = untreated enzyme, 0 = blocked. actives 1.4% (n = 96,000). AID 1024. activation factor at 5 µM;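 active means activation factor of 2 or more for CYP2C9 at a 5 µM dose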;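 further: 0 = sulfaphenazole-blocked wells and 1 = vehicle-only wells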
Target sequence (P11712 whole entry, looked up): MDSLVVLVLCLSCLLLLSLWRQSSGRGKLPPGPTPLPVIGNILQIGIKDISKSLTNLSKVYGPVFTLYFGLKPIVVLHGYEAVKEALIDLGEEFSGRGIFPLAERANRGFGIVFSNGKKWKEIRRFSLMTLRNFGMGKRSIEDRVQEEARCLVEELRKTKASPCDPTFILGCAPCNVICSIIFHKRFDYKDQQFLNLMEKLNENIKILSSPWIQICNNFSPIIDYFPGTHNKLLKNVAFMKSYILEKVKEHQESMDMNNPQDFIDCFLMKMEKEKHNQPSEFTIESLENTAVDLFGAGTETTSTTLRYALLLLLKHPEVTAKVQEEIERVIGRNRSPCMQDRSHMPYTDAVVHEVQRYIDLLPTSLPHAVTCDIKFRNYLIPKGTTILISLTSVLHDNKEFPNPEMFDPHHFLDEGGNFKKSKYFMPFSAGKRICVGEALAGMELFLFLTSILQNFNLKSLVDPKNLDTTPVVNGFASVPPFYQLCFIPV
CYP2C9 inh: human CYP2C9 inhibition | inhibition, % at 5 µM | actives 20% (n = 96,000) | P11712 | CYP2C9 Supersomes, luciferin-H conversion, luminescence;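 active means blocking of liver enzyme CYP2C9 beyond about 50% at 5 µM, limit read from the data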
CYP2C19 activ: cytochrome P450 2C19 (human) activation | recombinant CYP2C19, luciferin-H EGE luminescence; hits give high values; 0 = fully inhibited enzyme, 1 = untreated enzyme | activation factor at 5 µM | 96,000 tested, under 10 active;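 active means activation factor of at least 2 at 5 µM in the primary screen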;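 further: 0 = wells with 2.5 mM tranylcypromine and 1 = vehicle-only wells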
The depositor's hits bear a star; . = no result given.

SMILES | Measles CPE | CYP2C19 inhib | CYP2C9 activ | CYP2C9 inh | CYP2C19 activ
Cc1ccc(Cn2ccc(NC(=O)c3cc(CC(C)C)on3)n2)cc1 | 11 | 23 | 0.1 | 90* | 0.8
C=CCn1c(SCC(=O)N2CCCC2)nc2scc(-c3cccs3)c2c1=O | 25 | 10 | 1.1 | -6 | 0.9
CCOC(=O)c1cnn(C(=O)c2ccccc2)c1N | 2 | . | . | . | .
O=C(NNCC(O)COc1ccccc1)c1ccccc1 (centres undefined) | 49* | . | . | . | .
COc1ccccc1Nc1nnc(C)c(=O)[nH]1 | 17 | 0 | 1 | 2 | 1
CCOC(=O)C1=NN(c2ccccc2C)C2=NC(C)=C(C(=O)OC)C(c3cccc(OC)c3)N12 (centres undefined) | 9 | . | . | . | .
Cn1c(Cn2c(=O)sc3ccccc32)nnc1SCc1ccccc1 | 27 | . | . | . | .
CC(C)c1cc(NC(=O)C(C)(C)C)cc(C(C)C)c1O | 14 | -8 | 1.3 | -25 | 1.1
CCN(CC)CCCNC(=O)c1nn(-c2cccc(OC)c2)c(=O)c2ccccc12 | 3 | -7 | 0.7 | 29 | 1.1
Cc1cc(C)c(C(CC(=O)c2cccs2)C(C#N)C#N)c(C)c1 (centres undefined) | 4 | . | . | . | .
CCc1cc(-c2n[nH]c(=S)n2CC)cs1 | 17 | . | . | . | .
CCOc1ccc(OCC)c(S(=O)(=O)NCc2ccc3c(c2)OCO3)c1 | 11 | 100* | 0.1 | 92* | 0
O=c1oc2ccccc2n1CCn1c2ccccc2c2nc3ccccc3nc21 | 3 | 78* | 0.4 | 64* | 0.2
COc1cccc(C(=O)N(Cc2nc(-c3ccc(C)cc3)no2)C(C)C)c1 | 5 | 12 | 0.6 | 41 | 0.9
COCC(=O)NCc1ccc2c(c1)OCO2 | 5 | -12 | 1.1 | -7 | 1.1
CCOC(=O)C1=C(C)NC(SCC(=O)O)=C(C#N)C1c1ccco1 (centres undefined) | 8 | -2 | 0.6 | 41 | 1
CC1CCN(C(=O)c2ccc(SCc3ccccc3F)c([N+](=O)[O-])c2)CC1 | 30 | . | . | . | .
COc1cc(NC(=O)COC(=O)C2CC2)c(C)cc1[N+](=O)[O-] | 26 | . | . | . | .
Cn1c(N2CCN(c3ccccn3)CC2)nc2c1c(=O)n(Cc1ccc(Cl)cc1)c(=O)n2C | 17 | 92* | 0.1 | 86* | 0.1
CC(C)COc1ccc(-c2nnc(-c3ccncc3)o2)cc1 | 1 | 78* | 0.6 | 42 | 0.2
CCOC(=O)c1cnn(-c2ccccc2)c1-c1ccccc1 | 3 | 48 | 0.6 | 44 | 0.5
CN(C)c1nc2n(c(=O)n1)C(C#N)CS2 (centres undefined) | 2 | . | . | . | .
CCOC(=O)C1C(=O)NC(c2ccccc2)=NC1c1ccc(Cl)cc1 (centres undefined) | 9 | 57* | 0.8 | 20 | 0.4
CCn1cc(C(=O)NCc2ccco2)c(=O)c2cc(S(=O)(=O)N3CCC(C)CC3)ccc21 | . | 13 | 0.3 | 66* | 0.9
COc1ccccc1-n1c(SCC(=O)O)nnc1-c1ccc(S(=O)(=O)N2CCCCC2)cc1 | 6 | 19 | 0.5 | 48 | 0.8
SMILES | Measles CPE | CYP2C19 inhib | CYP2C9 activ | CYP2C9 inh | CYP2C19 activ
Cc1ccc(C2=Nc3ccccc3N=C(c3ccc([N+](=O)[O-])cc3)C2)c(O)c1 | 29 | . | . | . | .
CCc1nc2ccccc2c(C(=O)OCCN2C(=O)c3ccccc3C2=O)c1C | 30 | 76* | 0.4 | 57* | 0.2
Clc1ccc(OCCn2cnc3ccccc32)cc1 | 31 | 84* | 0.2 | 77* | 0.2
CC(C)c1ccc2c(c1)C1Cc3ccccc3C1N2 (centres undefined) | 2 | . | . | . | .
CC(=O)C1=C(O)C(=O)N(c2nccs2)C1c1ccc(F)cc1 (centres undefined) | 18 | . | . | . | .
CCOC(=O)c1ccc(CN(Cc2ccc(C)cc2)S(=O)(=O)c2cccc([N+](=O)[O-])c2)cc1 | 6 | . | . | . | .
CC(=O)c1cccc(NC(=O)c2ccc(N(Cc3ccc(C)cc3)S(C)(=O)=O)cc2)c1 | 10 | 85* | 0.1 | 85* | 0.1
Nc1ccc2nn(-c3cccc4ccccc34)nc2c1 | 6 | 49 | 0.5 | 51* | 0.5
Cc1nc(C)c(C(=O)C2=C(O)C(=O)N(CCCN(C)C)C2c2ccco2)s1 (centres undefined) | . | 7 | 0.7 | 28 | 0.9
Cc1c(C#N)c2ccccc2n1CC(=O)NC(C)c1ccccc1 (centres undefined) | 39 | 87* | 0.4 | 59* | 0.1
COc1cc(Cl)c(C)cc1NC(=O)COc1ccccc1[N+](=O)[O-] | 13 | 14 | 0.8 | 24 | 0.9
COC(=O)C1=NNCC12CC(=O)N(c1ccc(Br)cc1)C2=O (centres undefined) | 5 | . | . | . | .
COC(=O)c1ccc(Cc2ccc(C(=O)OC)o2)o1 | 5 | 20 | 0.9 | 6 | 0.8
Nc1cccc(-n2nncc2-c2ccc(Cl)cc2)c1 | 4 | 77* | 0.8 | 16 | 0.2
FC(F)(F)c1ccc(CN2CCCCCC2)cc1 | 22 | 53* | 0.8 | 18 | 0.5
CCc1nc(NCCc2ccccn2)c2nnn(Cc3ccccc3F)c2n1 | 19 | 69* | 0.3 | 67* | 0.3
CCOc1ccc(C(=O)NCC(c2cccs2)N(C)C)cc1OCC (centres undefined) | 16 | . | . | . | .
CCOc1cc(/C=C2\C(=O)N(c3nc(-c4ccc(Br)cc4)cs3)N=C2c2ccccc2)ccc1O | 0 | 25 | 0.1 | 87* | 0.7
CCSc1nc2c(sc3nc(C)cc(C)c32)c(=O)[nH]1 | 7 | 14 | 0.4 | 58* | 0.9
CCc1c(C)nc2cc(-c3cc(OC)cc(OC)c3)nn2c1N1CCCC1 | 1 | 26 | 0.7 | 33 | 0.7
COc1ccc(OCCCn2c(=O)oc3ccccc32)cc1 | 30 | . | . | . | .
Cc1ccc(/C=N/NC(=O)c2ccccc2OCc2ccc(F)cc2)o1 | 22 | . | . | . | .
COC(=O)Nc1cccn(Cc2c(Cl)cccc2Cl)c1=O | 9 | 87* | 2.5* | -145 | 0.1
CCN(CC)C(=O)C1=C(C)Nc2nnnn2C1c1cccnc1 (centres undefined) | 29* | -11 | 1 | 3 | 1.1
O=C(Nc1ccccc1Cl)c1cc(S(=O)(=O)N2CCOCC2)cs1 | 6 | 12 | 1 | -1 | 0.9
SMILES | Measles CPE | CYP2C19 inhib | CYP2C9 activ | CYP2C9 inh | CYP2C19 activ
CCCn1c(SCC(=O)Nc2nc(C)c(C(=O)OC)s2)nnc1C(C)C | 31* | 38 | 0.7 | 28 | 0.6
Cc1ccc(S(=O)(=O)NC(CN2CCOCC2)=NCCNS(=O)(=O)c2ccccc2)cc1 | 10 | 29 | 0.5 | 52* | 0.7
Fc1cccc(-c2oncc2-c2nnnn2-c2ccc(Cl)cc2)c1 | 12 | . | . | . | .
O=C(Nc1ccccc1)c1ccc(S(=O)(=O)N(CCO)CCO)cc1 | 3 | -8 | 1 | 0 | 1.1
COC(=O)c1ccccc1NC(=O)NCc1ccc2c(c1)OCO2 | 14 | 52* | 0.8 | 25 | 0.5
COc1ccc(Cl)cc1CN1CCN(c2nc(C)cc(C)c2C#N)CC1 | 7 | 92* | 0.2 | 79* | 0.1
